The supplement of paper PMC9694430

Columns and labels:
Test in all cases: thermal shift delta Tm vs DMSO control; higher = stronger stabilization (binding)
Conditions in all cases: 12.5 µM; protein concentration 2 µM
LOC_OS04G57630-cb004 = tested on: LOC_OS04G57630-cb004
Summary of the method: (§1)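 The melting temperature shift given here is a triplicate mean, measured against protein that received only DMSO. Melting temperatures came from Boltzmann fits of differential scanning fluorimetry data on E. coli-expressed, purified rice kinase domain constructs. Each 19.5 μl well contained 2 μM kinase, 100 mM potassium phosphate pH 7.5, 150 mM NaCl, 10% glycerol, 5 × SYPRO Orange and compound in DMSO. Plates were scanned from 25°C to 95°C at 0.05°C/s.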

LOC_OS05G07850-cb002 = tested on: LOC_OS05G07850-cb002
Summary of the method: as §1

LOC_OS05G16824-cb004 = tested on: LOC_OS05G16824-cb004
Summary of the method: as §1

LOC_OS05G28520-cb001 = tested on: LOC_OS05G28520-cb001
Summary of the method: as §1

LOC_OS05G30820-cb001 = tested on: LOC_OS05G30820-cb001
Summary of the method: as §1

LOC_OS05G43570-cb004 = tested on: LOC_OS05G43570-cb004
Summary of the method: as §1

LOC_OS06G16330-cb003 = tested on: LOC_OS06G16330-cb003
Summary of the method: as §1

LOC_OS06G22820-cb001 = tested on: T1, LOC_OS06G22820-cb001
T1 sequence (whole entry): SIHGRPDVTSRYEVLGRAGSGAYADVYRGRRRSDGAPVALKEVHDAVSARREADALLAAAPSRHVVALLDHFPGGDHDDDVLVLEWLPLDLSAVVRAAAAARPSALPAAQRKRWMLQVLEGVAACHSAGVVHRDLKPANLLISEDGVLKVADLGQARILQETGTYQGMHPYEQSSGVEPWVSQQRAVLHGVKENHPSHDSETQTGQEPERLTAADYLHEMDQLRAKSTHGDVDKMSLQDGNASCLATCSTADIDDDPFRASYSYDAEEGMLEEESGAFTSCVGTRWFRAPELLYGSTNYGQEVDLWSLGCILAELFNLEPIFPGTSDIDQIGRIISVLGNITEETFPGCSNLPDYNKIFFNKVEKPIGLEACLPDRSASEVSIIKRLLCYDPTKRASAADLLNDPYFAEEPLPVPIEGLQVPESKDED
Summary of the method: as §1

LOC_OS07G06570-cb004 = tested on: LOC_OS07G06570-cb004
Summary of the method: as §1

LOC_OS07G07230-cb001 = tested on: LOC_OS07G07230-cb001
Summary of the method: as §1

Chain of LOC_OS06G16330-cb003 (as listed by the source): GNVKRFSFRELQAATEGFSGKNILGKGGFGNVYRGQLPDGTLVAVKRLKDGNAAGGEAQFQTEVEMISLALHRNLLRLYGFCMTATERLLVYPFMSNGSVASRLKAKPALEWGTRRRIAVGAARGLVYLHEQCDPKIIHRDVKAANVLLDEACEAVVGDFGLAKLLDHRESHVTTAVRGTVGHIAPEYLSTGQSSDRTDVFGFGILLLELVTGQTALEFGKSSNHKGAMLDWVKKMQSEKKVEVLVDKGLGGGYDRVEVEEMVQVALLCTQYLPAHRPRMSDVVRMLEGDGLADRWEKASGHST

| Structure (SMILES) | thermal shift delta Tm (LOC_OS04G57630-cb004) [°C] | thermal shift delta Tm (LOC_OS05G07850-cb002) [°C] | thermal shift delta Tm (LOC_OS05G16824-cb004) [°C] | thermal shift delta Tm (LOC_OS05G28520-cb001) [°C] | thermal shift delta Tm (LOC_OS05G30820-cb001) [°C] | thermal shift delta Tm (LOC_OS05G43570-cb004) [°C] | thermal shift delta Tm (LOC_OS06G16330-cb003) [°C] | thermal shift delta Tm (LOC_OS06G22820-cb001) [°C] | thermal shift delta Tm (LOC_OS07G06570-cb004) [°C] | thermal shift delta Tm (LOC_OS07G07230-cb001) [°C] |
| --- | --- | --- | --- | --- | --- | --- | --- | --- | --- | --- |
| CN1CCN(c2ccc3nc(-c4c(N)c5c(F)cccc5[nH]c4=O)[nH]c3c2)CC1 [Dovitinib (TKI-258) Dilactic Acid] | 3.62 | 8.93 | 15.7 | 1.54 | 1.04 | 1.01 | 6.51 | 0.63 | 1.1 | 0.06 |
| C[C@@H]1CN(C(=O)c2ccc(NC(=O)c3cc(O[C@H](C)c4c(Cl)ccc(F)c4Cl)c(N)nn3)cc2)C[C@H](C)N1 [Ensartinib (X-396)] | 4.75 | 7.81 | 5.94 | 0.56 | 0.45 | 0.3 | 13.8 | 0.22 | 0.36 | 0.35 |
| c1cncc(CN2CCC(n3ncc4c(N5CCOCC5)nc(-c5ccc6[nH]ccc6c5)nc43)CC2)c1 | 0.55 | 0.6 | -2.75 | 0.6 | 0.62 | -0.19 | -0.3 | 0.42 | 0.64 | 0.16 |
| NC(=O)c1ncn([C@@H]2O[C@H](CO)[C@@H](O)[C@H]2O)c1N [AICAR (Acadesine)] | 0.05 | 0.57 | -1.12 | -0.02 | 0.45 | 0.5 | 0.02 | 0.92 | 1.07 | -0.25 |
| Cc1c(CN2CCN(C(=O)[C@H](C)O)CC2)sc2c(N3CCOCC3)nc(-c3cnc(N)nc3)nc12 [Apitolisib (GDC-0980, RG7422)] | 0.67 | 2.89 | 1.9 | 0.57 | 0.58 | 1.24 | 0.88 | 0.56 | 0.61 | -0.1 |
| CC(C)N(CCC(=O)c1ccc2ccccc2c1)Cc1ccccc1 | 0.41 | 4.18 | -2.65 | -0.95 | -1.16 | -0.34 | -1.31 | -1.34 | 0.13 | 0.23 |
| CS(=O)(=O)c1cccc(CNc2nc(Nc3ccc4c(c3)CCC(=O)N4)ncc2C(F)(F)F)c1 | 1.7 | 8.91 | 11.1 | 1.18 | 2.8 | 0.96 | 6.92 | 0.35 | 0.43 | -0.39 |
| C#Cc1cccc(Nc2ncnc3cc(OCCOC)c(OCCO)cc23)c1 | 0.14 | 8.23 | 0.76 | -0.52 | 0.4 | 0.13 | 3.5 | 0.25 | 0.7 | -0.14 |
| Cc1cc(Nc2nc(N[C@@H](C)c3ncc(F)cn3)ncc2Cl)[nH]n1 | 0.37 | 10.9 | 8.64 | 0.22 | 1.6 | 0.91 | 7.15 | 0.49 | 0.97 | 0.17 |
| C=CCc1ccc(O)c(-c2ccc(O)c(CC=C)c2)c1 [Honokiol] | 0.34 | 0.49 | 1.45 | 0.24 | 0.69 | 0.62 | 0.47 | 0.7 | 0.49 | -0.78 |
| CN(C)Cc1cccc(N=C(c2ccccc2)c2c(O)[nH]c3cc(C(=O)N(C)C)ccc23)c1 | 0.46 | 5.73 | 3.8 | -0.08 | 0.49 | 0.76 | 0.77 | 0.98 | 0.59 | -0.37 |
| C=CC(=O)Nc1cccc(Nc2nc(Nc3ccc(N4CCN(C(C)=O)CC4)cc3OC)ncc2C(F)(F)F)c1 [Rociletinib (CO-1686, AVL-301)] | 0.55 | 10.2 | 4.44 | 0.98 | 0.73 | 0.4 | 4.77 | 0.68 | 1.54 | 1.09 |
| CN1CCCN(C(=O)c2cccc(-c3ccc(/C=C4/C(=O)Nc5ccc(Cl)cc54)o3)c2)CC1 | 2.23 | 6.78 | 4.08 | 1.14 | 0.63 | 0.58 | 1.36 | 0.37 | 2.41 | 0.77 |
| CC(=O)c1c(C)c2cnc(Nc3ccc(N4CCNCC4)cn3)nc2n(C2CCCC2)c1=O | 0.52 | 5.93 | 5.52 | 0.05 | 0.23 | 0.31 | 4.77 | -0.1 | 0.7 | 0.73 |
| OC1CCC(Nc2ncc3nc(Nc4c(F)cc(F)cc4F)n([C@H]4CCOC4)c3n2)CC1 (stereo not given in full) [Tanzisertib(CC-930)] | -0.03 | 0.72 | 2.14 | 0.46 | 0.23 | 0.42 | -0.07 | 0.59 | 1.81 | 0.44 |
| COc1ccc(-c2ccc3c(N4CCOCC4)nc(N4C[C@@H](C)O[C@@H](C)C4)nc3n2)cc1CO | -0.55 | -0.78 | -3.16 | 0 | 0.48 | 0.2 | -0.25 | 0.14 | 0.51 | 0.35 |
| CCCCCCCCCCCCCCCCOP(=O)([O-])OCC[N+](C)(C)C [Miltefosine] | -0.37 | -1.01 | -3.83 | -3.02 | -0.84 | -1.92 | -5.12 | -0.23 | -2.61 | -2.12 |
| O=C1NC(=O)C(c2ccccc2[N+](=O)[O-])=C1Nc1ccc(O)c(Cl)c1 | -0.28 | 4.16 | -13.3 | 1.12 | 0.7 | 0.82 | -0.2 | 0.75 | 2.88 | 0.07 |
| C=CC(=O)Nc1ccc2ncnc(Nc3cccc(Br)c3)c2c1 | 0.39 | 0.86 | -2.41 | -0.05 | 0.56 | 0.31 | -0.95 | 0.64 | 0.91 | 0.32 |
